# TWEAK Fn14 block = TWEAK-Fn14 signaling inhibition; TWEAK-stimulated Fn14 reporter cells, luciferase luminescence, 8 h; inhibition, % at 10 µM; hit rate 2% among 360,000; AID 1159606; in the data active = inhibition above about 50%
# LMP1 NFkB inh = inhibitors of Epstein-Barr LMP1-induced NF-kappaB reporter. LMP1-induced NF-kappaB luciferase reporter cells, luminescence. inhibition, % at 12.5 µM. hit rate 0.69% among 350,000; in the data active = inhibition above about 41%; inconclusive = no clear call, values can overlap the other calls
# EWS-Fli block = inhibitors of EWS/Fli oncoprotein transcriptional activity; A673 NR0B1-luciferase reporter, viability-normalised; inhibition, % at 12.6 µM; hit rate 0.67% among 350,000; AID 651661;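 active = mean inhibition of at least 50% after viability correction, with every replicate also passing that limit; inconclusive = mean reaches 50% but only one of two replicates passes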;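 note: firefly luciferase signal divided by Alamar Blue viability fluorescence both relative to DMSO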
# PAX8 inh HTS = lowers PAX8-driven luciferase in RMG-I cells; inhibition, % at 12.6 µM; RMG-I TPO-luciferase reporter, SteadyGlo, 24 h; hit rate 1.2% among 360,000;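 active = mean replicate inhibition at least 60% with every replicate also reaching 60%; inconclusive = only one of the two criteria is met; inactive = mean below 60% and not all replicates reaching 60%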;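 note: luciferase light reporting Pax8 driven TPO promoter activity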
# TROY signal inh = TROY signaling inhibition; Q293 LMP1-TROYcd NF-kB luciferase reporter, 4 h; hit rate 0.98% among 360,000; inhibition, % at 10 µM;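 active = compounds whose plate-normalised and pattern-corrected inhibition of the luciferase reporter signal at the single screening dose is 50% or more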
# LGR2 inh = inhibitors of bursicon-induced Drosophila LGR2 receptor cAMP signaling. HEK293 LGR2, CRE-luciferase, bursicon-stimulated, 4 h. inhibition, % at 9.99 µM. hit rate 0.35% among 380,000;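 active = drop in luminescence signal, shown as inhibition above about 50% in the replicate tests, limit read from the data, passing the limit was not always enough; inconclusive = probably only some replicates passing the limit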;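 note: agonist challenge used bursicon conditioned medium at about half maximal strength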
# Hits are given with their value; . = inactive; ? = inconclusive; / = no result shown. Rows were chosen to be rich in hits. Some 3.2% of all compounds tested hit in one or more screens of this group.
SMILES,TWEAK Fn14 block,LMP1 NFkB inh,EWS-Fli block,PAX8 inh HTS,TROY signal inh,LGR2 inh
O=C(NCC1CCCO1)C(=O)NCC(c1ccco1)N1CCN(c2ccc(F)cc2)CC1 (stereo not given),.,.,.,.,.,.
CC(C)CC#Cc1ccc([C@H]2[C@@H](CO)N3C(=O)CN(C(=O)c4cccc(F)c4)C[C@@H]23)cc1,/,/,.,.,/,.
CNC[C@H]1OCCCC[C@H](C)Oc2ccc(NC(=O)Nc3ccc4c(c3)OCO4)cc2C(=O)N([C@H](C)CO)C[C@H]1C,/,/,.,.,/,.
CCCCNC(=O)C1(C)CCN1C(=O)c1cc(-c2cccs2)oc1C (stereo not given),78,/,.,.,.,?
CC(C)Cc1cc(C(=O)N2CCN(C(c3ccccc3)c3ccccc3)CC2)no1,.,.,.,.,.,.
O=C(NCc1cccnc1)c1c[nH]c2cc3c(cc2c1=O)OCCO3,69.6,.,/,/,.,/
Cc1ccc(-n2ncc(C(=O)Nc3cc(Cl)cc(Cl)c3)c2C2CCNCC2)cc1C,.,.,62.4,.,.,.
O=C(C[C@@H]1CC[C@H]2[C@@H](COC[C@H](O)CN2C(=O)Nc2ccc(Cl)c(Cl)c2)O1)NCc1ccc(Cl)cc1,/,/,.,95,/,.
NC(=O)c1ccsc1NC(=O)c1ccc([N+](=O)[O-])o1,.,.,58,89,.,.
CCCc1nnc(NC(=O)c2nc(S(=O)(=O)Cc3cccc(C)c3)ncc2Cl)s1,93,.,/,.,57,.
CCCN1[C@H](C(=O)NCCc2cn(C)cn2)[C@@H](CO)[C@@H]2Cn3c(ccc(-c4ccccc4)c3=O)[C@@H]21,/,/,.,.,/,.
C[C@@H]1CN([C@@H](C)CO)S(=O)(=O)c2ccc(C#Cc3ccccc3F)cc2O[C@H]1CN(C)CC1CC1,/,/,.,/,/,.
CC(=O)Nc1ccccc1C(=O)C(=O)Nc1ccc(C)c(C)c1,.,.,.,.,.,.
Cc1nc2ccc(-c3nc4ccc(N)cc4[nH]3)cc2[nH]1,.,.,.,69,.,.
Cc1c(C(=O)OCC(C)C)[nH]c2c1C(=O)CC(c1ccco1)C2 (stereo not given),.,.,53,68,.,.
CCOc1ccc2nc(NC(=O)CSc3nc4c(c(=O)n(C)c(=O)n4C)n3C(C)C)sc2c1,53,.,/,/,50,.
CCOC(=O)C1CCN(c2ncnc3c2cnn3-c2ccccc2)CC1,.,.,/,/,.,/
C[C@H](CO)N1C[C@H](C)[C@H](CN(C)Cc2ccc(C(=O)Nc3ccccc3N)cc2)Oc2c(NC(=O)C3CC3)cccc2C1=O,/,/,.,/,/,.
Cc1ccc(S(=O)(=O)N(C)C[C@H]2Oc3ccc(NC(=O)Nc4c(C)noc4C)cc3C(=O)N([C@@H](C)CO)C[C@H]2C)cc1,/,/,.,.,/,.
Nn1c(=S)[nH]c2sc3c(c2c1=O)CCCC3,53,.,.,.,75,.
Cn1cnc(S(=O)(=O)N[C@H]2C=C[C@@H](CC(=O)Nc3ccccc3)O[C@@H]2CO)c1,/,/,.,/,/,.
Cc1ccc(N2CCN(C(=O)C3CCCN(c4ncnc5c4nc4n5CCCCC4)C3)CC2)c(C)c1 (stereo not given),.,.,/,.,60,.
CCN(CC)CCOC(=O)c1ccc(NC(=O)/C=C/c2cccs2)cc1,64,.,.,.,74,.
C[C@@H]1CN([C@H](C)CO)C(=O)c2cccc(NC(=O)C3CC3)c2O[C@H]1CN(C)C(=O)Nc1ccc2c(c1)OCO2,/,/,.,/,/,.
COc1ccc(/C=N/Nc2nc(-c3ccc(C)cc3)c(NC(C)=O)s2)cc1OC,.,.,.,.,.,.
SMILES,TWEAK Fn14 block,LMP1 NFkB inh,EWS-Fli block,PAX8 inh HTS,TROY signal inh,LGR2 inh
CN(C)C(=O)C[C@@H]1CC[C@H]2[C@@H](COC[C@@H](O)CN2S(=O)(=O)c2ccccc2Cl)O1,/,/,.,.,/,.
Cc1ccc(S(=O)(=O)Nc2ccc3c(c2)C(=O)N([C@H](C)CO)C[C@@H](C)[C@H](CN(C)C(=O)NC2CCCCC2)OCCCC[C@H](C)O3)cc1,/,/,.,.,/,.
COc1ccc(NC(=O)Nc2ccc3c(c2)[C@H]2C[C@@H](CC(=O)NCC4CC4)O[C@@H](CO)[C@H]2O3)cc1,/,/,.,.,/,.
O=C(Nc1ccccc1)C1=C[C@@H](c2csc3ccccc23)C[C@@H](OCc2ccc(CO)cc2)O1,.,.,.,.,76,.
C[C@@H]1CCCCO[C@H](CN(C)C(=O)Nc2ccc(C(F)(F)F)cc2)[C@H](C)CN([C@@H](C)CO)C(=O)c2cc(NC(=O)Nc3ccc(C(F)(F)F)cc3)ccc2O1,/,/,.,.,/,.
O=C(NC(=S)Nc1cccc(Cl)c1N1CCCCC1)c1ccc2c(c1)OCCO2,71,.,/,.,70,.
CN(C)c1ccc(N=Nc2cccc(F)c2)cc1,52,.,.,.,.,.
CCc1ccc(Nc2n[n+](-c3ccccc3)c(-c3ccc(OCc4ccccc4)cc3)s2)cc1,83,.,.,.,.,.
CCC(C(=O)Nc1ccc2c(c1)OCCO2)n1c(=O)[nH]c2ccccc2c1=O (stereo not given),76.0,.,/,.,59.8,.
O=C(C(=Cc1ccccc1)CN1CCCCC1)c1ccccc1,102,90,58,104,.,94
Cc1cccc(N2CCN(C(=O)C3CCN(c4ncnc5c4nc4n5CCCCC4)CC3)CC2)c1C,80,.,/,.,65,?
C/C(=N\OC(=O)c1ccc(Br)cc1)c1ccccn1,.,.,.,.,.,.
S=C(Nc1ccc(N2CCOCC2)cc1)Nc1ccc2nc(-c3ccco3)c(-c3ccco3)nc2c1,72,.,/,.,.,/
Cc1noc(C)c1NC(=O)N(C)C[C@@H]1OCCCC[C@@H](C)Oc2ccc(NS(=O)(=O)c3ccccc3)cc2C(=O)N([C@@H](C)CO)C[C@H]1C,/,/,.,.,/,.
CCN1CCN(Cc2c(O)ccc3c2O/C(=C\C=C\c2ccccc2)C3=O)CC1,.,.,.,.,.,.
CCn1c(SCC(=O)N/N=C/c2ccc(C)o2)nnc1-c1ccc(C(C)(C)C)cc1,.,.,/,.,.,.
C[C@@H]1CN([C@H](C)CO)S(=O)(=O)c2ccc(-c3ccccc3)cc2O[C@H]1CN(C)Cc1ccccn1,/,/,73,/,/,.
CC(=O)n1cc(N(C(=O)CCl)c2ccc([N+](=O)[O-])cc2)c2ccccc21,.,.,56,.,.,.
Cc1noc(C)c1NC(=O)Nc1ccc2c(c1)C(=O)N([C@H](C)CO)C[C@@H](C)[C@@H](CN(C)S(=O)(=O)c1ccc(F)cc1)O2,/,/,.,.,/,.
Oc1ccc(N=Cc2ccc(-c3cccs3)s2)cc1,.,81.8,/,/,.,59.3
O=C(Nc1ccccc1F)c1ccc([N+](=O)[O-])s1,.,.,.,.,.,.
COc1ccc(OC)c(-c2nnc3n2N=C(c2ccc(OC)c(OC)c2)CS3)c1,.,.,56,.,.,.
CC(C)(C)[C@H]1C=C(C(=O)Nc2ccccc2)O[C@@H](OCc2ccc(CO)cc2)C1,.,.,.,.,.,.
COc1ccc(CNc2nc(S(=O)(=O)c3ccccc3)c(Cl)s2)cc1OC,70,.,.,.,.,.
O=C(Nc1sc2c(c1C(=O)O)CCCCC2)c1cccs1,53,.,.,.,.,.
C[C@H]1CN([C@@H](C)CO)S(=O)(=O)c2ccc(-c3ccc(C#N)cc3)cc2O[C@@H]1CN(C)Cc1cccc(F)c1,/,/,.,76,/,.
Cc1ccc2[nH]c(C)c(/C=N/Nc3nc4ccccc4s3)c2c1,60,.,/,.,.,/

# Assay outcomes deposited in PubChem BioAssay by several laboratories.
